The target in one experiment is Albumin (Bos taurus) (UniProt P02769). The experiment can be described thus: compounds binding labelled BSA control protein – biochemical, small-molecule microarray, Alexa647 label, 635/667 nm fluorescence, artefact control for SMM control protein annotation, profiling panel (AID 1118).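 Also: score merges 667 nm emission intensity and signal-to-noise per printed compound spot.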 The conditions noted are these: BSA-A647 binding, fluorescence 635 nm, higher = more signal.

A short description of experiment [1]: probe aXIP binding to arrayed compounds – biochemical, NeuroSMM set, 635/667 nm fluorescence, primary screen (AID 1119).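 Also: probe is the protein aXip251-270 applied at 1 µg/mL to compound-printed slides; binding of probe to printed compounds measured as 667 nm fluorescence plus signal to noise.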 To be noted: small-molecule microarray, higher = more signal, called active from +8 up or from −8 down.
A short description of experiment [2]: probe aNOTCH3 binding on compound microarray – biochemical, small-molecule microarray, 635/667 nm fluorescence, primary screen (AID 1120).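 Also: probe is a biotin-tagged antibody raised against NOTCH3 rather than NOTCH3 protein; score merges spot fluorescence near 667 nm with spot signal to noise.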 To be noted: higher = more signal.
The nature of experiment [3]: probe aNOTCH2 binding on compound microarray – biochemical, small-molecule microarray, 635/667 nm fluorescence, primary screen (AID 1121).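 Also: score merges feature fluorescence read at 667 nm with its signal to noise.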 To be noted: higher = more signal.
In experiment [4] the target is Carbonic anhydrase 2 (Homo sapiens) (UniProt P00918). The experiment can be described thus: compounds binding carbonic anhydrase 2 – biochemical, small-molecule microarray, Alexa647-labelled CAII, profiling panel (AID 1122). To be noted: CAII-A647 binding fluorescence, higher = more signal.
Experiment [5] can be described thus: COS7 lysate on small-molecule microarray, probe aHis, 635 nm (AID 1123).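 Also: z-score combines 667nm fluorescence intensity with signal-to-noise per printed compound spot.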 The conditions noted are these: COS7 cell lysate, fluorescence, higher = more signal.
The nature of experiment [6]: probe aLAP1 signal on lysate-treated microarray – cell lysate, small-molecule microarray, COS7 lysate, primary screen (AID 1124).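 Also: lysate comes from COS7 cells expressing LAP1 and is applied at 0.3 µg/mL; score merges spot fluorescence near 667 nm with signal-to-noise over triplicate slides.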 To be noted: probe aLAP1, fluorescence, higher = more signal.
The test system of the next experiment is Sam68 (KHDRBS1). The experiment can be described thus: compounds binding KHDRBS1 protein – biochemical, small-molecule microarray, 635 nm fluorescence, primary screen (AID 1125).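 Also: score merges 667 nm channel intensity with signal to noise over triplicate slides.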 To be noted: higher = more signal.
The test system of experiment [7] is Chordin-like protein 2 (CHRDL2). The experiment can be described thus: compounds binding chordin-like 2 – biochemical, small-molecule microarray, 635 nm fluorescence, primary screen (AID 1126).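 Also: printed compound slides probed with Chrdl2 protein at 4 µg/mL for 1 h at 4 C; score merges 667 nm emission intensity with signal to noise over three replicate slides.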 To be noted: fluorescence 635 nm, higher = more signal.
Experiment [8] addresses Concanavalin-A (Canavalia ensiformis) (UniProt P02866). The experiment can be described thus: compounds binding concanavalin A lectin – biochemical, small-molecule microarray, Alexa647 label, 635 nm, artefact control for SMM control protein annotation, primary screen (AID 1127).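 Also: z combines 667 nm emission intensity with signal-to-noise across three replicate slides.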 To be noted: ConA-A647 binding fluorescence, higher = more signal.
Experiment [9] is described as follows: compounds binding Alexa647 anti-His antibody – biochemical, small-molecule microarray, 635 nm fluorescence, artefact control for SMM control protein annotation, primary screen (AID 1128).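 Also: score merges feature fluorescence with signal-to-noise for each printed compound spot.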 To be noted: higher = more signal.
The subject of experiment [10] is Human papillomavirus type 1a E7 protein (residues 1-88). The experiment can be described thus: HPV1a E7 small-molecule binders, primary screen, biochemical, small-molecule microarray, residues 1-88, 635 nm (AID 1129). The conditions noted are these: small-molecule microarray binding, fluorescence 635 nm; higher = more signal.
Experiment [11] concerns the target Focal adhesion kinase 1 (Homo sapiens) (UniProt Q05397). The experiment can be described thus: PTK2 protein binding on printed compound slides – biochemical, small-molecule microarray, 635/667 nm fluorescence, BSA, DTT, primary screen (AID 1130).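 Also: composite of spot emission at 667 nm and signal to noise over triplicate slides.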 The conditions noted are these: 635 nm fluorescence, higher = more signal.
Experiment [12] concerns Fibrinogen (Alexa647-labelled). Kind of experiment: Alexa647-fibrinogen binding to printed small molecules – biochemical, small-molecule microarray, 635/667 nm fluorescence, artefact control for SMM control-protein annotation, profiling panel (AID 1131).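 Also: z-score merges 667 nm fluorescence with per-spot signal-to-noise over triplicate slides.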 The conditions noted are these: fibrinogen-A647 binding fluorescence, higher = more signal.
For experiment [13], the target named is Follistatin (Homo sapiens) (UniProt P19883). Kind of experiment: FST protein binding to printed compounds – biochemical, small-molecule microarray, 635/667 nm fluorescence, primary screen (AID 1132). To be noted: 635 nm fluorescence, higher = more signal.
The target in experiment [14] is Fibroblast growth factor 2 (Homo sapiens) (UniProt P09038). Kind of experiment: basic fibroblast growth factor binding to printed compounds – biochemical, small-molecule microarray, 635/667 nm fluorescence, primary screen (AID 1133). To be noted: FGF2, fluorescence 635/667, higher = more signal.
Experiment [15] can be described thus: JC-1 mitochondrial potential readout, lung cancer cells – cell-based, A549, JC-1 fluorescence, basal, 24 h, 100 nL, profiling panel (AID 1138).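 Also: A549 lung adenocarcinoma cells under basal conditions with no added stimulus; test concentration not given here.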 To be noted: higher = more signal.
A further experiment relates to Lefty1. The experiment can be described thus: Lefty1 protein binding to printed compounds – biochemical, small-molecule microarray, 635/667 nm fluorescence, primary screen (AID 1139). The conditions noted are these: fluorescence 635/667, higher = more signal.
Experiment [16] has as its system wheat germ agglutinin (Triticum aestivum), Alexa647-labelled. The experiment can be described thus: Alexa647-WGA lectin binding to printed small molecules – biochemical, small-molecule microarray, 635/667 nm fluorescence, artefact control for SMM control-protein annotation, profiling panel (AID 1140).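 Also: score merges 667 nm feature emission with signal to noise over triplicate slides.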 To be noted: WGA-A647 binding, 635 nm fluorescence, higher = more signal.

The target of experiment [17] is Luciferin 4-monooxygenase (Photinus pyralis) (UniProt P08659). Kind of experiment: inhibition of purified Photinus pyralis luciferase – biochemical, luminescence, purified enzyme, 2006 set, primary screen (AID 1141).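 Also: cell-free assay with purified firefly luciferase at 100 ng per well in PBS; test concentration not given here.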 To be noted: purified firefly luciferase, SteadyGlo luminescence, 30 min; higher = more signal, called active from +8 up or from −8 down.

Activity calls are given as the source filed them.

Chain of Luciferin 4-monooxygenase (Photinus pyralis) (P08659 whole entry, looked up): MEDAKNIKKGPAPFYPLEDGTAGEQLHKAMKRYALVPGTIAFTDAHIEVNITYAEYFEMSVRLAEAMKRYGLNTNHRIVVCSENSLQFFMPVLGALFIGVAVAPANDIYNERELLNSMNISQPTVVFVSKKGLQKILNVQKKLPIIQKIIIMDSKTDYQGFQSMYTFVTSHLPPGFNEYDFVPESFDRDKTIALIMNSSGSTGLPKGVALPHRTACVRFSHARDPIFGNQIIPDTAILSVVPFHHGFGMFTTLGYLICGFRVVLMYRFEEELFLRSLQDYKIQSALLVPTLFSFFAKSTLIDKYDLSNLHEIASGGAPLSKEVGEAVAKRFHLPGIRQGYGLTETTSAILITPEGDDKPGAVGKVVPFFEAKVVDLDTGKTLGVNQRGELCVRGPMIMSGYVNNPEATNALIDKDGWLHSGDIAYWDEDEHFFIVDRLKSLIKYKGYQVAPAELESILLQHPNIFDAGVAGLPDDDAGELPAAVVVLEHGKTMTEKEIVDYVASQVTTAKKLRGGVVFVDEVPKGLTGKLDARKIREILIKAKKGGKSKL
Chain of Fibroblast growth factor 2 (Homo sapiens) (P09038 whole entry, looked up): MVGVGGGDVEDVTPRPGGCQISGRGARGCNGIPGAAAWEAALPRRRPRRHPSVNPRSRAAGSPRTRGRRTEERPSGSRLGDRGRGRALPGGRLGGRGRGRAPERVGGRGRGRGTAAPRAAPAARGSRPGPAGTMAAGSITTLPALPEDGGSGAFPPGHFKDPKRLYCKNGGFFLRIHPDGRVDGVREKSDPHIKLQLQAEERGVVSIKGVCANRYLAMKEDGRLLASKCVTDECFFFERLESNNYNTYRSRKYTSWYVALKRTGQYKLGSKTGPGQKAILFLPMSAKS
Chain of Follistatin (Homo sapiens) (P19883 whole entry, looked up): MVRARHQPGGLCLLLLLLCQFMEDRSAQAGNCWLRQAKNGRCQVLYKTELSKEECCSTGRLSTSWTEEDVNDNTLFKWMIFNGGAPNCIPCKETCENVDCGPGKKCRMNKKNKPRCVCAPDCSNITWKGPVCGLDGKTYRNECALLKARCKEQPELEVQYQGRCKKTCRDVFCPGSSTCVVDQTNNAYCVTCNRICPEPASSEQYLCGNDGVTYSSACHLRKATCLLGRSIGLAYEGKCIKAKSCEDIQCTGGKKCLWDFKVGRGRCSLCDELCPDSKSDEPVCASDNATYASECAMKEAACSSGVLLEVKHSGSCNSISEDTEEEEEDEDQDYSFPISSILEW
Chain of Albumin (Bos taurus) (P02769 whole entry, looked up): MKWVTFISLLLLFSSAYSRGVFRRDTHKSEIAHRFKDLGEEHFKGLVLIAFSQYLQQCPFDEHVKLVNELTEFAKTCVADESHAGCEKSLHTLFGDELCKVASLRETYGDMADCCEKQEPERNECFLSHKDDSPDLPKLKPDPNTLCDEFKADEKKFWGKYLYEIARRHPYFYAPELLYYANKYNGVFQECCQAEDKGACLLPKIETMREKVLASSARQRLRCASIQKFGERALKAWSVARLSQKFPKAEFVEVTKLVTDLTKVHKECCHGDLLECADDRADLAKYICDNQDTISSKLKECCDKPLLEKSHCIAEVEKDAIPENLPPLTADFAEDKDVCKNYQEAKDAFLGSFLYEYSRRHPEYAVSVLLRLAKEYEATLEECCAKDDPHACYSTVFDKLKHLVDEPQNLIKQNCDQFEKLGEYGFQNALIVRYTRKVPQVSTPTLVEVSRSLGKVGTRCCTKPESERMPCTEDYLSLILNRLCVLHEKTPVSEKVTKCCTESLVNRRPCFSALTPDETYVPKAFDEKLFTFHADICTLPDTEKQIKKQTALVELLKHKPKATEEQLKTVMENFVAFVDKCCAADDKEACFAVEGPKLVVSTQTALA
Chain of Focal adhesion kinase 1 (Homo sapiens) (Q05397 whole entry, looked up): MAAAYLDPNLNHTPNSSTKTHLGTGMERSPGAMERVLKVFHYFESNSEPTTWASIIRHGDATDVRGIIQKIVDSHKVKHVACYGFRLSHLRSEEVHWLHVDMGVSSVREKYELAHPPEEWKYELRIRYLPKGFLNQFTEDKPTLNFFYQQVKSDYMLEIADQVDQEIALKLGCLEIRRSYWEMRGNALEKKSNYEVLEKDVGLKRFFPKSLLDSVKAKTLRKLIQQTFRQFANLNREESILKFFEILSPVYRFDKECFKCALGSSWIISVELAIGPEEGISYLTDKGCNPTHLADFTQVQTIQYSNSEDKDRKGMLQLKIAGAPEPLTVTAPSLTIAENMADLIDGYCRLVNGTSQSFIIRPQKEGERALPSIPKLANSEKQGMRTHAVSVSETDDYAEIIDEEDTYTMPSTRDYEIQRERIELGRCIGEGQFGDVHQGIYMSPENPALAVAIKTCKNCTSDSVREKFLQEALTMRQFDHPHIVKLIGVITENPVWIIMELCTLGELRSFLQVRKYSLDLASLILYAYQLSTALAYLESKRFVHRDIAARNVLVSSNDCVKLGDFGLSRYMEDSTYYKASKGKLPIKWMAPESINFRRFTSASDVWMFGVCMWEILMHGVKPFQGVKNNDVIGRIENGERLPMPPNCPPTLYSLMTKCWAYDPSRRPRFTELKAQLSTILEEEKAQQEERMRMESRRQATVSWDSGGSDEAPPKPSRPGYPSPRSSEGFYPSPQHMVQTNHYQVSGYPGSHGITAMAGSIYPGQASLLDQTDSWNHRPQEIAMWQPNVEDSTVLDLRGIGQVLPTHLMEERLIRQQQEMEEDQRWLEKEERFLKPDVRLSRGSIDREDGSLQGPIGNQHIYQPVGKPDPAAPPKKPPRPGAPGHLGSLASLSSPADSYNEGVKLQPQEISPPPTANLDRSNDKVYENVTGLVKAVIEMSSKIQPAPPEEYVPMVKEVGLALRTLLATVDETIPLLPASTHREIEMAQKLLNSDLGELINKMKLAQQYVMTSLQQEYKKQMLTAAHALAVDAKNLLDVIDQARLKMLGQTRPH
Chain of Concanavalin-A (Canavalia ensiformis) (P02866 whole entry, looked up): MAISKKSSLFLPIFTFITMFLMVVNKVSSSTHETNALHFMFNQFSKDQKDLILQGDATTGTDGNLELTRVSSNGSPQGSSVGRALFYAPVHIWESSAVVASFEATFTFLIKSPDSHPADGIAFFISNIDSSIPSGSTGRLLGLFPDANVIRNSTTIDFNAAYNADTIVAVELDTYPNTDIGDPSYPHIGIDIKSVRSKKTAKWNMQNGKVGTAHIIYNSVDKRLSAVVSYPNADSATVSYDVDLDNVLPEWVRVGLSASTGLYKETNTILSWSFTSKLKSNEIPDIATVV

On to `[N-]=[N+]=NCc1ccccc1C[C@]1(C(=O)N2CCCCC2)N=C(c2ccc(OCCCO)cc2)O[C@H]1c1ccccc1CN=[N+]=[N-]`, for which the composite z-score is 0.899 with Albumin (Bos taurus); 0.268 in experiment [2]; -0.0817 in [3]; 0.441 in [4]; 2.56 in experiment [5]; 0.796 in experiment [6]. Further, the composite z-score is 1.29 in the experiment with Sam68 (KHDRBS1); -0.914 in [7]; 1.04 in experiment [8]; 0.538 in experiment [9]; 1.21 in experiment [10]; 0.652 in experiment [11]. Also, the composite z-score in [12] was 0.947; in experiment [13], 1.04; in [14], -0.369; with Lefty1, 0.453; in experiment [16] it was 0.59. Moreover, in [1], the composite Z-score is 0.375 (inactive). The z-score in experiment [15] was -0.0989; in experiment [17] it was -1.02 (inactive).
`C[C@]1(C(=O)NCc2ccccc2)c2ccccc2C(=O)N(Cc2cc(C(F)(F)F)cc(C(F)(F)F)c2)[C@H]1c1ccc(CO)cc1`: the composite z-score with Albumin (Bos taurus) was found to be 0.157; in [2] it was 0.154; in experiment [3], 0.0827; in experiment [4], 0.529; in [5], 0.9; in experiment [6], 0.158. For the same molecule, the composite z-score in the experiment with Sam68 (KHDRBS1) is 1.3; in [7], 0.242; in experiment [8] it was 0.677; in experiment [9], -0.152; in [10] it was 1.19; in experiment [11], 0.415. Further, the composite z-score in experiment [12] worked out at 0.749; in experiment [13], 1.34; in experiment [14], 1.72; in the experiment with Lefty1, 0.221; in experiment [16] it was 0.322. Besides, the composite Z-score in experiment [1] was -0.471 (inactive). In addition, the z-score in experiment [15] was 0.195; in [17], -0.543 (inactive).
For the molecule `C[C@@H]1C=CCC(=O)OC[C@H]2O[C@@H](C=C[C@@H]2O)[C@H](C)C=CCC(=O)OC[C@H]2O[C@H]1C=C[C@@H]2O`, the composite z-score with Albumin (Bos taurus) is -0.581; in experiment [2], 0.716; in experiment [3], -0.0318; in experiment [4], -0.227; in [5], -0.268; in [6], -0.725. In addition, the composite z-score was 0.65 in the experiment with Sam68 (KHDRBS1); 1.58 in experiment [7]; -0.343 in experiment [8]; 0.106 in [9]; -0.145 in experiment [10]; -0.095 in [11]. For the same molecule, the composite z-score in experiment [12] was -0.282; in experiment [13] it was 1.53; in [14], 1.83; in the experiment on Lefty1, 1.75; in experiment [16], -0.312. In [1], the composite Z-score is 1.21 (inactive). The z-score in experiment [15] is 0.307; in experiment [17], -0.304 (inactive).
Consider `CN(C)C(=O)[C@@]1(Cc2ccccc2N=[N+]=[N-])N=C(c2ccc(OCCCO)cc2)O[C@H]1c1ccccc1CN=[N+]=[N-]`, for which the composite z-score with Albumin (Bos taurus) was 0.972; in experiment [2], 0.293; in experiment [3], 0.215; in [4], 0.622; in [5], 3.13; in experiment [6], 1.12. Also, the composite z-score in the experiment on Sam68 (KHDRBS1) is 1.29; in experiment [7], -0.393; in [8] it was 1.2; in [9], 2.23; in experiment [10], 1.23; in experiment [11], 1.02. Further, the composite z-score in experiment [12] worked out at 0.831; in experiment [13], 1.21; in [14] it was 0.512; in the experiment on Lefty1, 0.633; in experiment [16], 1.45. Also, the composite Z-score in [1] is 0.478 (inactive). In addition, the z-score in experiment [15] is 2.31; in experiment [17] it was -1.92 (inactive).
With `O=C(NCc1ccccc1)[C@@]1(CCS(=O)(=O)c2ccccc2)COC(c2ccc(OCCCO)cc2)=N1`, the composite z-score was found to be 0.514 with Albumin (Bos taurus); 0.291 in [2]; 0.0539 in experiment [3]; 0.808 in [4]; 3.01 in experiment [5]; 0.72 in experiment [6]. Besides, the composite z-score with Sam68 (KHDRBS1) was 1.3; in experiment [7] it was -0.696; in [8] it was 1.17; in experiment [9], 3.16; in [10], 1.26; in experiment [11], 0.79. Besides, the composite z-score in [12] was 0.869; in experiment [13] it was 0.354; in experiment [14], -0.376; in the experiment with Lefty1 it was -0.278; in experiment [16], 1.49. Also, in experiment [1], the composite Z-score was 0.294 (inactive). Moreover, the z-score in experiment [15] was 0.959; in [17], -1.42 (inactive).
On to `COc1ccc([Si](C)(C)[C@H]2[C@H](CCO)O[C@@]3(C(=O)N(Cc4ccccc4)c4ccc(N5C(=O)c6cccc7cccc5c67)cc43)[C@@H]2C)cc1`, for which the composite z-score is 0.151 in the experiment with Albumin (Bos taurus); -0.18 in experiment [2]; -0.155 in experiment [3]; 0.286 in [4]; 0.0609 in [5]; 1.06 in experiment [6]. Besides, the composite z-score with Sam68 (KHDRBS1) was 0.143; in experiment [7] it was -0.966; in experiment [8], 0.386; in experiment [9] it was 1.38; in experiment [10], -0.333; in experiment [11], 0.209. Besides, the composite z-score in [12] was -0.603; in experiment [13], -0.357; in experiment [14] it was -0.751; with Lefty1 it was -0.297; in experiment [16] it was 0.641. The composite Z-score in experiment [1] is -0.229 (inactive). Further, the results for the z-score in experiment [15] and in experiment [17] were 2.33 and -1.84 (inactive), respectively.

These data come from PubChem BioAssay.
